Among all 340,000 compounds or so, about 1,700 (0.5%) were called active. Rule as the data show it: active = inhibition above about 36%; inactive = the rest. For the sample, actives were picked, then their nearest neighbours and some compounds at random.
Target: Serine protease HTRA1 (Homo sapiens) (UniProt Q92743)
Assay: inhibition of human HTRA1 peptidase – biochemical, fluorescence polarization, HTS, primary screen (AID 504803);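 also: 0% = enzyme with DMSO and 100% = wells lacking enzyme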
Conditions: recombinant HTRA1, FP-rhodamine activity-based probe, at 5.96 µM, stronger effect = higher value

Sequence of Serine protease HTRA1 (Homo sapiens) (Q92743 whole entry, looked up): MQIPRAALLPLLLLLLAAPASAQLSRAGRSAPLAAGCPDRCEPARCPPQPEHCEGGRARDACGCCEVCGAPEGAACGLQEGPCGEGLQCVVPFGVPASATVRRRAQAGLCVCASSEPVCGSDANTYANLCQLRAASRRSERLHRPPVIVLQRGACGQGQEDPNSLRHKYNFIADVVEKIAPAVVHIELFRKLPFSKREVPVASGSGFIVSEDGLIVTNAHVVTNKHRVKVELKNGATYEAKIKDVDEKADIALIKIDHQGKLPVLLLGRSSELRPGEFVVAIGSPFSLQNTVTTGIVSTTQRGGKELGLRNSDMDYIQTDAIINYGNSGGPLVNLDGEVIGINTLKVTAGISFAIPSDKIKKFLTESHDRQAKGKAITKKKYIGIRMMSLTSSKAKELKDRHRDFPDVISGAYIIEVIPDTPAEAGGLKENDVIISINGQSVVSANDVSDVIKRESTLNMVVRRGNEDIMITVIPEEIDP

inhibition, inactive:
COc1ccc(NC(=O)c2cc(=O)[nH]c3ccccc23)cc1S(=O)(=O)N1CCOCC1 -7.81%
Cc1ccc(C(=O)N[C@H](C(=O)N2CCN(c3ncccn3)CC2)C(C)C)cc1 5.28%
CC(C)/C=N/NC(=O)c1cc(Br)ccc1O 6.13%
COc1cc(C)cc(CN2CCC(Cc3ccccc3)CC2)c1O 4.82%
COc1c(O)cc2oc(-c3ccc(O)c(O)c3)cc(=O)c2c1O 25.7%
CC(CC(=O)N1CCN(c2ccccc2)CC1)c1ccccc1 (stereo not given) -0.5%
CCCCN1C(=O)C(CC(=O)NCc2cccs2)CC(C(=O)N2CCOCC2)=C1C (stereo not given) 1.73%
O=C(NCCc1cccc(F)c1)C1CC(O)CN1C(=O)Nc1ccccc1 (stereo not given) 0.16%
CCOC(=O)C=Cc1ccc(C(=O)OCC)[nH]1 0.68%
C[C@H]1CN([C@@H](C)CO)C(=O)CCCn2cc(nn2)CO[C@@H]1CN(C)S(=O)(=O)c1ccc(-n2cccn2)cc1 -3.1%
COc1cccc2cc(-c3cc(=O)oc4cc(C)c(O)cc34)oc12 -8.58%
O=C1[C@H]2[C@@H](c3ccc(C(F)(F)F)cc3)N[C@]3(CCCN(Cc4ccc(Cl)cc4)C3=O)[C@H]2C(=O)N1Cc1ccccc1 -39.5%
O=C(COC(=O)CCc1c[nH]c2ccccc12)Nc1cccc(Cl)c1 -2.43%
O=C(OCc1ccccc1)N1CCC2CC1c1ccc(-c3ccc4c(c3)OCO4)cc12 (stereo not given) -25%
Cc1cc(C)nc(N/N=C/c2c(CO)cnc(C)c2O)n1 4.05%
CCN1C(=O)[C@H]2[C@@H](c3ccccc3)N[C@]3(CCCN(Cc4ccc(C)cc4)C3=O)[C@H]2C1=O -0.19%
COc1cc(C=NC2CCCCC2)ccc1O 0.85%
COc1ccc(Cl)cc1S(=O)(=O)N1CCN(CC(=O)C(C)(C)C)CC1 4.3%
COc1cc(C(=O)OCCCN2CCOCC2)cc(OC)c1OC -2.46%
C[C@H]1CN([C@@H](C)CO)C(=O)CCCn2cc(nn2)CO[C@@H]1CN(C)S(=O)(=O)c1ccc(-c2ccccc2)cc1 -3.19%

inhibition, active:
O=C(N/N=C/c1sc(N2CCCCC2)nc1-c1cccs1)c1cccnc1 40.5%
COc1cc(O)c2c(=O)c3c(O)c(O)ccc3oc2c1OC 53.9%
COc1cccc2sc(NNC(=O)c3nc4ccccc4s3)nc12 39.4%
Oc1c(CN2CCN(c3ccc(F)cc3)CC2)cc(Cl)c2cccnc12 50.4%
CSC(=S)N/N=C/c1c[nH]c2ccccc12 48.9%
